A word on the AC50: it is the concentration giving half of the maximal activity seen.

For assay [1], the target named is human Thyroid Receptor alpha (THRa1), THRA (gene 7067) (UniProt P10827). The assay is described as follows: ATG_THRa1_TRANS: Attagene TRANS-FACTORIAL HepG2 Assay for human Thyroid Receptor alpha (THRa1) (AID 2283014; active = hit-call score of the fitted dose curve at least 0.9, where 1 is the maximum). The essentials: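 Reporter transcript induction, read by capillary electrophoresis of 6-FAM-labelled RT-PCR products, reflects activity of a transfected THRa1-Gal4 fusion in HepG2 liver cells. Cells were dosed for 24 h; activity was fitted in the positive direction against DMSO.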
Chain of human Thyroid Receptor alpha (THRa1), THRA (gene 7067) (P10827 whole entry, looked up, the tested form may be a part): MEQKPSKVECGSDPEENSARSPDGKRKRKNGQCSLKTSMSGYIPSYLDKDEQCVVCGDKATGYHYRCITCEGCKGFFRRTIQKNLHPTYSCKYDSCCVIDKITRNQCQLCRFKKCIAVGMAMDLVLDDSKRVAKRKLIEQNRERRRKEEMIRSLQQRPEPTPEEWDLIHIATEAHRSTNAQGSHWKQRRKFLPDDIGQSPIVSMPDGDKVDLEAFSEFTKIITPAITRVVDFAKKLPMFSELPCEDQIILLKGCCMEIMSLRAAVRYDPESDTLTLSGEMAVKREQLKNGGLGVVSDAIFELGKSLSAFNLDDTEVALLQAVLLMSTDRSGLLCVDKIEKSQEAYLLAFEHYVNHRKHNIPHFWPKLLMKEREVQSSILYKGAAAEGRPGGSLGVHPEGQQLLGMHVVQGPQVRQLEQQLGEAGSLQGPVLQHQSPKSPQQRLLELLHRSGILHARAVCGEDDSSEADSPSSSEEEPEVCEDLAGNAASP

Read-out in assay [2]: E-selectin (Homo sapiens) (UniProt P16581)
Briefly: BSK_3C_Eselectin: BioMAP Diversity Plus: 3C Assay for Eselectin Biomarker Activity (AID 2283015).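 For outcome: cell surface E-selectin protein quantified by ELISA 24 h after dosing.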 Particulars: primary human endothelial cells (HUVEC); actives raise or lower the signal. The essentials: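 ELISA read-out of E-selectin on endothelial monolayers after 24 h chemical treatment. Human umbilical vein primary cells served as the system, with DMSO defining baseline activity for bidirectional fitting.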

Read-out in assay [3]: Interleukin-1 alpha (IL1a), IL1A (gene 3552)
The assay is described as follows: BSK_BE3C_IL1a: BioMAP Diversity Plus: BE3C Assay for Interleukin-1 alpha (IL1a) Biomarker Activity (AID 2283016). Particulars: primary human bronchial epithelial cells; actives raise or lower the signal. A digest of the protocol: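 Cultures of primary human bronchial epithelial cells receive test chemical. After 24 h, IL-1a is quantified by ELISA, while parallel wells are fixed in TCA and SRB-stained for total protein. Changes in either direction are fitted relative to DMSO.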

Read-out in assay [4]: Monocyte Chemoattractant Protein-1 (MCP1), CCL2 (gene 6347)
Briefly: BSK_3C_MCP1: BioMAP Diversity Plus: 3C Assay for Monocyte Chemoattractant Protein-1 (MCP1) Biomarker Activity (AID 2283017). Particulars: primary human endothelial cells (HUVEC); actives raise or lower the signal. The essentials: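 ELISA read-out of MCP-1 from human umbilical vein endothelial cell cultures harvested 24 h post-dosing. Gain or loss of signal was fitted relative to DMSO.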

Read-out in assay [5]: Human Leukocyte Antigen - DR isotype (HLADR), HLA-DRA (gene 3122)
The assay is described as follows: BSK_3C_HLADR: BioMAP Diversity Plus: 3C Assay for Human Leukocyte Antigen - DR isotype (HLADR) Biomarker Activity (AID 2283019). Particulars: primary human endothelial cells (HUVEC); actives raise or lower the signal. A digest of the protocol: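 ELISA readout of surface HLA-DR on human umbilical vein endothelium, taken 24 h after chemical treatment. Gain- and loss-of-signal were both fitted relative to DMSO.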

Read-out in assay [6]: Interleukin-8 (IL8), CXCL8 (gene 3576)
Briefly: BSK_3C_IL8: BioMAP Diversity Plus: 3C Assay for Interleukin-8 (IL8) Biomarker Activity (AID 2283020). Particulars: primary human endothelial cells (HUVEC); actives raise or lower the signal. The essentials:
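Human vascular endothelial cells (umbilical vein) in the 3C system; IL-8 level detected by ELISA at 24 h post-dose, with DMSO as baseline.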

Assay [7] has as its target human Retinoid X Receptor beta (RXRb), RXRB (gene 6257) (UniProt P28702). Briefly: ATG_RXRb_TRANS: Attagene TRANS-FACTORIAL HepG2 Assay for human Retinoid X Receptor beta (RXRb) (AID 2283013; active = hit-call score of the fitted dose curve at least 0.9, where 1 is the maximum). A digest of the protocol:
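Multiplexed TRANS reporter assay in HepG2; 24 h dosing; reporter mRNA by RT-PCR/CE fluorescence; gain-of-signal relative to DMSO.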

Read-out in assay [8]: Monocyte Chemoattractant Protein-1 (MCP1), CCL2 (gene 6347)
The assay is described as follows: BSK_4H_MCP1: BioMAP Diversity Plus: 4H Assay for Monocyte Chemoattractant Protein-1 (MCP1) Biomarker Activity (AID 2283018). Particulars: primary human endothelial cells (HUVEC); actives raise or lower the signal. A digest of the protocol: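 Readout: MCP-1 ELISA on compound-treated HUVEC, sampled 24 h post-dosing. Baseline and negative control DMSO; bidirectional fit. Overt toxicity checked alongside by sulforhodamine B protein staining at time of biomarker measurement.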

Records with an inconclusive call do not appear. Where a structure was tested more than once in an assay, its records may differ in their call. Active and inactive are the calls of the source. Rule for the calls, unless noted: active = hit-call score of the fitted dose curve at least 0.9, where 1 is the maximum; inactive = score below 0.9.

Chain of human Retinoid X Receptor beta (RXRb), RXRB (gene 6257) (P28702 whole entry, looked up): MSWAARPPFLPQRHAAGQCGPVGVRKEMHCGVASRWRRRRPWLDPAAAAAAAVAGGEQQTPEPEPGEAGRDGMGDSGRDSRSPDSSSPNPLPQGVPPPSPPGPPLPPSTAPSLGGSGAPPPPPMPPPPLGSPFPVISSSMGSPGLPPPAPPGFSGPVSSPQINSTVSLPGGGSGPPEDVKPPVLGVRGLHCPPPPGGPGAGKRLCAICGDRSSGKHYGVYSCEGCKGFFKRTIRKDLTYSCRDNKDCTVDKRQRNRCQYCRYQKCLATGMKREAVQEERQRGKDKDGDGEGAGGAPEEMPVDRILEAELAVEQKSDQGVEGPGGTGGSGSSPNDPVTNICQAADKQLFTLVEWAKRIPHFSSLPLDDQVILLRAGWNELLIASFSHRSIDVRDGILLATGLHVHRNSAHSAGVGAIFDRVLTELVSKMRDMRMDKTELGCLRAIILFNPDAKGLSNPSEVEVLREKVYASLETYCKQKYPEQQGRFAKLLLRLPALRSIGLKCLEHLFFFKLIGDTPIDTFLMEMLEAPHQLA
Chain of E-selectin (Homo sapiens) (P16581 whole entry, looked up): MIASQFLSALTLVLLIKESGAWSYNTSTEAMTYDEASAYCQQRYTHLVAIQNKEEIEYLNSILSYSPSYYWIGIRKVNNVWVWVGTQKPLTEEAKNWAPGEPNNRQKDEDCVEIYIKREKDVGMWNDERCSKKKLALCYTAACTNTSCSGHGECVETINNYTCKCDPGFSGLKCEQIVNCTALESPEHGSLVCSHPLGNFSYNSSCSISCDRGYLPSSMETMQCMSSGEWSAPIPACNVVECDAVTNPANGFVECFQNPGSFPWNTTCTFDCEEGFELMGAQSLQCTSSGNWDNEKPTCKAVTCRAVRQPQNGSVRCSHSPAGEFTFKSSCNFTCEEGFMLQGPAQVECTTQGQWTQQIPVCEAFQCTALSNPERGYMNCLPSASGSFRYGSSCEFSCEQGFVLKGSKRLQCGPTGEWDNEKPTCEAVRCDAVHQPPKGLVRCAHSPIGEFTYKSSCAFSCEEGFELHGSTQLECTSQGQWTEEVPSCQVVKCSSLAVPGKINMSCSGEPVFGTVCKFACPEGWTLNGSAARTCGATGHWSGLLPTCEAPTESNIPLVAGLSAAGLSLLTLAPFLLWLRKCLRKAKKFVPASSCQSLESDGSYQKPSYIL

Regarding `CCC(C)=O`, the result in assay [1] was inactive.

`OCc1ccc(Cl)cc1Cl`: the call in assay [1] was inactive.

For the compound `C=C(C)C(=O)OCCOCCOCCOCCOC(=O)C(=C)C`, the outcome in assay [2], in assay [3], in assay [4], in assay [5] and in assay [6] was inactive.

`CCNCCO`: the call in assay [1] was inactive.

As to `CC(CN=Cc1ccccc1O)N=Cc1ccccc1O` (stereo not given), the compound was classed as inactive in assay [1], in assay [2], in assay [3], in assay [4], in assay [5] and in assay [6]. The half-maximal activity concentration (AC50) in assay [6] was 160 nM (active).

`CC(C)Nc1nc(N)nc(Cl)n1`: in assay [1], the call was inactive.

In the case of `CS(=O)(=O)OCCCCOS(C)(=O)=O`, the call in assay [7], in assay [2], in assay [3], in assay [4], in assay [5] and in assay [6] was inactive.

Turning to `COc1ccc(COC(C)=O)cc1`, the result in assay [1] was inactive.

On to `CCOC(=O)[C@@H](C)Oc1ccc(Oc2nc3ccc(Cl)cc3o2)cc1`, for which the result in assay [7] and in assay [1] was inactive.

`Oc1ccc2cc(SSc3ccc4cc(O)ccc4c3)ccc2c1`: the call in assay [7] and in assay [1] was inactive.

On to `CCOc1ccc(N=Nc2ccc(C=Cc3ccc(N=Nc4ccc(OCC)cc4)cc3S(=O)(=O)O)c(S(=O)(=O)O)c2)cc1`, for which, in assay [1], the compound was called inactive.

Take `CCCCCCCCCCCCCCCC(=O)OC/C=C(C)/C=C/C=C(C)/C=C/C1=C(C)CCCC1(C)C`: the call in assay [7] and in assay [3] was inactive. Also, the AC50 in assay [2] was 14.3 µM (active); in assay [4], 3.97 µM (active); in assay [5], 20 µM (active); in assay [6], 1130 nM (active).

Consider `CCN(CC)C(=O)N(CC)CC`, for which the outcome in assay [1], in assay [2], in assay [3], in assay [4], in assay [8] and in assay [5] was inactive. Besides, the result in assay [6] was inactive.

Regarding `CC1(C)O[C@@H]2[C@@H](CO[C@@]3(COS(N)(=O)=O)OC(C)(C)O[C@@H]23)O1`, the call in assay [1] was inactive.

As to `CC/C=C\CCOC(=O)CC`, in assay [1], the outcome was inactive.

In the case of `CCC1CCCCC1`, the result in assay [1] was inactive.

For the compound `CCCC(C)=O`, the call in assay [7] and in assay [1] was inactive.

In the case of `O=c1c(O)c(-c2ccc(O)cc2)oc2cc(O)cc(O)c12`, the compound was classed as inactive in assay [1].

For `C[N+](C)(C)CCCCCC[N+](C)(C)C`, the compound was called inactive in assay [7] and in assay [1].

On to `O=Cc1ccccc1S(=O)(=O)O`, for which the compound was called inactive in assay [1].

`CCCCCCCCC=CCCCCCCCC1=NCCN1CCO`: the result in assay [7] and in assay [1] was inactive.

With `C/C=C(\C)C(=O)OCCc1ccccc1`, the result in assay [7] and in assay [1] was inactive.

`Cc1cc(=O)oc2cc(N(C)C)ccc12`: the result in assay [1] was inactive.

Values taken from PubChem BioAssay (EPA / NIEHS).
